Assay [1] can be described thus: ATG_GLI_CIS: Attagene CIS-FACTORIAL HepG2 Assay for human Zinc Finger Protein GLI1 (AID 2282945). Particulars: HepG2, Attagene cis-factorial reporter mRNA, GLI element; actives raise or lower the signal. The procedure, abridged:
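Bidirectional curve fits relative to DMSO, using reporter mRNA levels from RT-PCR plus capillary electrophoresis. Cells were HepG2 transiently carrying cis-regulated reporter constructs, harvested 24 h after dosing.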

For assay [2], the target named is Bile acid receptor (Homo sapiens) (UniProt Q96RI1). The assay is described as follows: ATG_IR1_CIS: Attagene CIS-FACTORIAL HepG2 Assay for human Nuclear Receptor Subfamily 1 Group H Member 4 (NR1H4), IR1 submotif (AID 2282946). Particulars: IR1 reporter transcription, actives raise or lower the signal. The procedure, abridged:
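HepG2 cells transiently transfected with multiplexed cis-element reporter units read endogenous transcription factor activity. After 24 h compound exposure, reporter mRNA was quantified by RT-PCR, fluorescent labelling, HpaI digestion and capillary electrophoresis; bidirectional fitting versus DMSO baseline.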

Assay [3] can be described thus: ATG_ISRE_CIS: Attagene CIS-FACTORIAL HepG2 Assay for human Interferon Regulatory Factor 1 (IRF1) binding to an Interferon-Stimulated Response Element (ISRE) (AID 2282948). Particulars: HepG2 ISRE cis-reporter (Attagene), mRNA transcription readout; actives raise or lower the signal. The procedure, abridged: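 Endogenous transcription factor activity read as reporter transcript abundance via RT-PCR and capillary electrophoresis. HepG2 cells transiently transfected, 24 h chemical exposure. Gain or loss fitted against DMSO baseline.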

Assay [4] in a line: ATG_M_32_CIS: Attagene CIS-FACTORIAL HepG2 Assay for M32 Transcription Factor (Internal Marker) (AID 2282949).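 Note: background control marker of the multiplexed CIS panel rather than a real target.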 The settings on record: HepG2 Attagene cis-factorial M32 reporter, mRNA; actives raise or lower the signal. The procedure, abridged: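 Using DMSO as baseline, bidirectional curve fits were applied to reporter mRNA signals. These came from transiently transfected HepG2 cells exposed for 24 h, with RNA analysed by RT-PCR, FAM primer extension, HpaI digestion and CE.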

The target in assay [5] is Hypoxia-inducible factor 1-alpha (Homo sapiens) (UniProt Q16665). The assay is described as follows: ATG_HIF1a_CIS: Attagene CIS-FACTORIAL HepG2 Assay for human Hypoxia Inducible Factor 1 (HIF1A) (AID 2282951). The settings on record: HepG2 Attagene cis-factorial HIF1a reporter transcription; actives raise or lower the signal. The procedure, abridged: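 After 24 h chemical exposure of reporter-transfected HepG2 cells, reporter cDNA was PCR-amplified, labelled by 6-FAM primer extension (2 min 95 C, 20 s 68 C, 10 min 72 C), HpaI-cut (2 h, 37 C) and analysed by CE.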

Assay [6] addresses Hepatocyte nuclear factor 6 (Homo sapiens) (UniProt Q9UBC0). As to the kind of experiment: ATG_HNF6_CIS: Attagene CIS-FACTORIAL HepG2 Assay for human Hepatocyte Nuclear Factor 6 (HNF6) (AID 2282952). The settings on record: HepG2 Attagene cis-factorial HNF6 reporter transcription; actives raise or lower the signal. The procedure, abridged: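 Using cis-element reporters in HepG2 liver cells, the assay tracks endogenous factor-driven transcription 24 h post-dosing. Signal comes from 6-FAM-labelled, HpaI-digested RT-PCR fragments, with gain or loss scored against DMSO.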

The target in assay [7] is Heat shock factor protein 1 (Homo sapiens) (UniProt Q00613). As to the kind of experiment: ATG_HSE_CIS: Attagene CIS-FACTORIAL HepG2 Assay for human Heat Shock Transcription Factor 1 (HSE) (AID 2282953). The settings on record: HepG2 HSE cis-reporter, Attagene RNA transcription; actives raise or lower the signal. The procedure, abridged:
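Using HepG2 with transfected cis-driven reporter constructs, compound effects on endogenous factor activity are scored as reporter mRNA change at 24 h. Detection: RT-PCR, HpaI digestion, capillary electrophoresis; bidirectional fitting to DMSO.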

Assay [8] can be described thus: ATG_MRE_CIS: Attagene CIS-FACTORIAL HepG2 Assay for human Metal Responsive Element (MRE) (AID 2282954). The settings on record: HepG2 MRE cis-reporter transcription, Attagene multiplex; actives raise or lower the signal. The procedure, abridged: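 Multiplexed cis-reporter assay in human HepG2 liver cells, 24 h incubation with test chemical. Reporter transcripts measured by RT-PCR and capillary electrophoresis; values from bidirectional curve fitting versus DMSO.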

The nature of assay [9]: ATG_PBREM_CIS: Attagene CIS-FACTORIAL HepG2 Assay for human Phenobarbital-responsive Enhancer Module (PBREM) (AID 2282955). The settings on record: HepG2 PBREM cis-reporter, Attagene multiplexed transcription; actives raise or lower the signal. The procedure, abridged:
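Measures endogenous factor action on a phenobarbital-responsive enhancer module. HepG2 transiently carrying cis reporters, 24 h treatment, mRNA read-out by RT-PCR plus capillary electrophoresis.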

The target in assay [10] is Paired box protein Pax-6 (Homo sapiens) (UniProt P26367). As to the kind of experiment: ATG_Pax6_CIS: Attagene CIS-FACTORIAL HepG2 Assay for human Paired Box 6 (PAX6) (AID 2282956). Particulars: HepG2 CIS-FACTORIAL PAX6 reporter transcription, RNA readout; actives raise or lower the signal. The procedure, abridged:
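Read-out is reporter transcript level, measured by RT-PCR with fluorescent primer extension and capillary electrophoresis after 24 h dosing of transfected HepG2 cells. Activity in either direction fitted relative to DMSO control.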

Assay [11] in a line: ATG_PXRE_CIS: Attagene CIS-FACTORIAL HepG2 Assay for human Pregnane X Receptor Element (PXRE) (AID 2282957). The settings on record: HepG2 Attagene CIS-FACTORIAL PXRE reporter, mRNA; actives raise or lower the signal. The procedure, abridged:
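Using HepG2 transfected with multiple reporter transcription units, endogenous factor-driven transcription was scored as reporter mRNA after 24 h exposure.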

Assay [12] in a line: ATG_RORE_CIS: Attagene CIS-FACTORIAL HepG2 Assay for human RAR-related Orphan Receptor Element (RORE) (AID 2282959). Particulars: HepG2 Attagene cis-factorial RORE reporter, mRNA; actives raise or lower the signal. The procedure, abridged:
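A 24-hour exposure of transfected HepG2 hepatoma cells precedes RNA isolation and reporter RT-PCR. Labeled products are digested with HpaI and resolved by capillary electrophoresis, with gain or loss of signal scored relative to DMSO.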

The nature of assay [13]: ATG_Sox_CIS: Attagene CIS-FACTORIAL HepG2 Assay for human SRY-box transcription factor (SOX) (AID 2282960). The settings on record: HepG2 Attagene cis-factorial SOX reporter, mRNA; actives raise or lower the signal. The procedure, abridged: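 HepG2, cis reporter units, 24 h exposure. Reporter mRNA: RT-PCR → FAM labelling → HpaI → CE fluorescence. Bidirectional fit vs DMSO.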

Assay [14] concerns the target Transcription factor Sp1 (Homo sapiens) (UniProt P08047). As to the kind of experiment: ATG_Sp1_CIS: Attagene CIS-FACTORIAL HepG2 Assay for human Specificity Protein 1 (Sp1) (AID 2282961). Particulars: HepG2 Sp1 cis-reporter transcription, actives raise or lower the signal. The procedure, abridged: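 Liver-derived HepG2 cells, cis-element reporter library, 24 h treatment; RNA isolated, cDNA amplified with reporter-specific primers, FAM-labeled fragments sized on capillary analyzer. DMSO baseline, bidirectional curve fit.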

Assay [15] in a line: ATG_SREBP_CIS: Attagene CIS-FACTORIAL HepG2 Assay for human Sterol Regulatory Element Binding (SREBP) (AID 2282962). The settings on record: HepG2 Attagene cis-factorial SREBP reporter, mRNA; actives raise or lower the signal. The procedure, abridged: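 Endogenous SREBP activity read as cis-element-driven reporter transcript in transiently transfected HepG2, 24 h post-dosing; quantified via RT-PCR plus capillary electrophoresis of fluorescent fragments. Gain or loss of signal fitted relative to DMSO baseline.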

In assay [16] the target is Signal transducer and activator of transcription 3 (Homo sapiens) (UniProt P40763). As to the kind of experiment: ATG_STAT3_CIS: Attagene CIS-FACTORIAL HepG2 Assay for human Signal Transducer and Activator of Transcription 3 (STAT3) (AID 2282963). The settings on record: HepG2, Attagene cis-factorial STAT3 reporter transcription; actives raise or lower the signal. The procedure, abridged:
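Cis-factorial format: endogenous transcription factors in HepG2 drive transfected reporter units. After 24 h treatment, reporter RNA was reverse-transcribed, amplified, FAM-labelled and HpaI-digested before CE analysis; activity scored in both directions against DMSO.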

Assay [17] can be described thus: ATG_TA_CIS: Attagene CIS-FACTORIAL HepG2 Assay for human TA Basal Promoter (AID 2282964). The settings on record: HepG2 Attagene CIS-factorial TA basal promoter reporter; actives raise or lower the signal. The procedure, abridged: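 Transient MRTU transfection of HepG2 preceded 24 h compound exposure. Reporter mRNA levels were then read by RT-PCR with capillary electrophoresis, and this background-control endpoint was fitted bidirectionally to DMSO.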

The nature of assay [18]: ATG_GRE_CIS: Attagene CIS-FACTORIAL HepG2 Assay for human Glucocorticoid Response Elements (GRE) (AID 2282947). The settings on record: HepG2 GRE cis-reporter, Attagene multiplex mRNA; actives raise or lower the signal. The procedure, abridged:
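Multiplexed cis-reporter mRNA induction, HepG2, 24 h post-dose. RT-PCR, FAM-labelled, HpaI-digested amplicons by CE. Bidirectional fit vs DMSO.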

The nature of assay [19]: ATG_PPRE_CIS: Attagene CIS-FACTORIAL HepG2 Assay for human Peroxisome Proliferator-activated Response Element (PPRE) (AID 2282958). The settings on record: HepG2 PPRE cis-element reporter, Attagene transcription factor profiling; actives raise or lower the signal. The procedure, abridged:
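PPRE activity in HepG2: transient cis-reporter transfection, 24 h compound incubation, reporter mRNA by RT-PCR and CE fluorescence; gain/loss fitted against DMSO.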

“And” between values parts separate entries of the source, which are not always exact repeats. Identical values can stand only once. Where a structure was tested more than once in an assay, its records may differ in their call. The source made the active and inactive calls. Rule for the calls: active = hit-call score of the fitted dose curve at least 0.9, where 1 is the maximum; inactive = score below 0.9.

Sequence of Hypoxia-inducible factor 1-alpha (Homo sapiens) (Q16665 whole entry, looked up): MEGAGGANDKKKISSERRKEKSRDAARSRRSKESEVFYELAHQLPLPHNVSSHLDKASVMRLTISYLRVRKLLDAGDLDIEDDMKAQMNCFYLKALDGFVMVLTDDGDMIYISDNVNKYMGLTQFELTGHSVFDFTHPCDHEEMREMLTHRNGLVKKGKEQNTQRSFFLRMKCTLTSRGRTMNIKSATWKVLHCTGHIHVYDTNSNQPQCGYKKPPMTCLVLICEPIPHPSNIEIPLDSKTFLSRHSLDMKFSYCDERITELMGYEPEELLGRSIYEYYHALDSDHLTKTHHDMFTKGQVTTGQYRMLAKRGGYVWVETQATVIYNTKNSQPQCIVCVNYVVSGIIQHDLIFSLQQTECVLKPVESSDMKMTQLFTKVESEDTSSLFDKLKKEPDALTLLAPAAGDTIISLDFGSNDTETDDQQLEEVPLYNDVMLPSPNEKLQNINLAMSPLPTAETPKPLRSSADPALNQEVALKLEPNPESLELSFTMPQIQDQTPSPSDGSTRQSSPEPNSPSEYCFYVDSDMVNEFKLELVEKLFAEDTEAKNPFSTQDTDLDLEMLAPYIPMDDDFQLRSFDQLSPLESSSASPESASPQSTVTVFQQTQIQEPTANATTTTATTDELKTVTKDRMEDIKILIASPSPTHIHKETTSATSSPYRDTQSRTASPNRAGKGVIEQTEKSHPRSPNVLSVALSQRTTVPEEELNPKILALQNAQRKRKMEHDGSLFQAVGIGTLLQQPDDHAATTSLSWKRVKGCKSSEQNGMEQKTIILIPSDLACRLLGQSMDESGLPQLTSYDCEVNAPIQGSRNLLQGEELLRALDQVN
Sequence of Transcription factor Sp1 (Homo sapiens) (P08047 whole entry, looked up, the tested form may be a part): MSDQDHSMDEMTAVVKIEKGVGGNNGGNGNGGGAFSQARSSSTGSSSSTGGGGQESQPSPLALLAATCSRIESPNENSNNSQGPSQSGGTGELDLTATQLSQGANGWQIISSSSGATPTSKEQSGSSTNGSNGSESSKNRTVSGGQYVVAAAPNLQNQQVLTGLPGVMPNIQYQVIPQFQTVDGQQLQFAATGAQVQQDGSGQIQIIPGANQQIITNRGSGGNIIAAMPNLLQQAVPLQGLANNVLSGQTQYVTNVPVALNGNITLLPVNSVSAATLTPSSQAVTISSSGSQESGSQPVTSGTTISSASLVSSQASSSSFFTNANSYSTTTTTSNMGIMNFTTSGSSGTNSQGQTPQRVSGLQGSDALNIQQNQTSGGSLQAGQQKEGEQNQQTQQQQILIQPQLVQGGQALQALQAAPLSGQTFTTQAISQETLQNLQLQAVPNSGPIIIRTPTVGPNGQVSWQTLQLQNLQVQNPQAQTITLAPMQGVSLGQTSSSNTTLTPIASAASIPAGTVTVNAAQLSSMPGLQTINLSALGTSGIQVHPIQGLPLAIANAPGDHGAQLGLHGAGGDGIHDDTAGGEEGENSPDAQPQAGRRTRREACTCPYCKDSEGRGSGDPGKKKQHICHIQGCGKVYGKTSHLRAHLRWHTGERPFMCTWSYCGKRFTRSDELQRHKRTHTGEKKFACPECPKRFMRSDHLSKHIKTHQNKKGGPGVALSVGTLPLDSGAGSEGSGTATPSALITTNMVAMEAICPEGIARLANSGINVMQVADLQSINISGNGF
Sequence of Paired box protein Pax-6 (Homo sapiens) (P26367 whole entry, looked up): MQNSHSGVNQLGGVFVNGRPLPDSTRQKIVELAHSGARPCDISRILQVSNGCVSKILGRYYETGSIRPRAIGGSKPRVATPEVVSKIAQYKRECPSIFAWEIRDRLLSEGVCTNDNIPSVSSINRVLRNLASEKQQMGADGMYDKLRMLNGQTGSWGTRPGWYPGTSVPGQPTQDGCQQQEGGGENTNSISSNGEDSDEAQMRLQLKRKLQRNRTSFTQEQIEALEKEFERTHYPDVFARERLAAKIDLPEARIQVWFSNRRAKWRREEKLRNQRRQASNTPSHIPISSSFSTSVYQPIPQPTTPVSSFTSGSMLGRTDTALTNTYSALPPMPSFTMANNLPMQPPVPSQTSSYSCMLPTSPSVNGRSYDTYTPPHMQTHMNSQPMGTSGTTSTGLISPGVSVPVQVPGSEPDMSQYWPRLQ
Sequence of Hepatocyte nuclear factor 6 (Homo sapiens) (Q9UBC0 whole entry, looked up, the tested form may be a part): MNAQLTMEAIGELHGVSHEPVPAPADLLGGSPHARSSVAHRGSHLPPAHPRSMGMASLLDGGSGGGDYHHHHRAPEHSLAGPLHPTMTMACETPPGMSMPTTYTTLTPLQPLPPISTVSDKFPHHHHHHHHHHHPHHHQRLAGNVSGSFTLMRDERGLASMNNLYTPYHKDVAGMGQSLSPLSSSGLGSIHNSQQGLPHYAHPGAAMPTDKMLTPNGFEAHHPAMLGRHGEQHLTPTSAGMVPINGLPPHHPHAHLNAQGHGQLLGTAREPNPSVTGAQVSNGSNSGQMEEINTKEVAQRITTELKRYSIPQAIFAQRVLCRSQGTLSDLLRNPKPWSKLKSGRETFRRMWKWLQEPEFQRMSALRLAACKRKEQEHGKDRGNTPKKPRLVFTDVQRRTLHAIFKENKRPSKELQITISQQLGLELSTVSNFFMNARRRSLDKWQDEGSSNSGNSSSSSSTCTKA
Sequence of Heat shock factor protein 1 (Homo sapiens) (Q00613 whole entry, looked up): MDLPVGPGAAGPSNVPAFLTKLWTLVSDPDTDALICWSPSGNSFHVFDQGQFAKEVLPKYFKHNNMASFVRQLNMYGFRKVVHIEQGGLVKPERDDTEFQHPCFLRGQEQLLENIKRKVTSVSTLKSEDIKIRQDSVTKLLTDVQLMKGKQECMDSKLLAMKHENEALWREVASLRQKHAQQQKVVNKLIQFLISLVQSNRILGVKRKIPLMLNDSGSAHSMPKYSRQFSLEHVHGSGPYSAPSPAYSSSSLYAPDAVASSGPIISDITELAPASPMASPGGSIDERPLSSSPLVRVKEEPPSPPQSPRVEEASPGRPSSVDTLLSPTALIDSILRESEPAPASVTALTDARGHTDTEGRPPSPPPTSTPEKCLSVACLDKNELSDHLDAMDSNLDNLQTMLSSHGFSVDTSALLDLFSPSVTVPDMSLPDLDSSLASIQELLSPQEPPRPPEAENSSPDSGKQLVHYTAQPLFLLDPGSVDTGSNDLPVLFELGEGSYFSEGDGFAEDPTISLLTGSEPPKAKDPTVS
Sequence of Signal transducer and activator of transcription 3 (Homo sapiens) (P40763 whole entry, looked up): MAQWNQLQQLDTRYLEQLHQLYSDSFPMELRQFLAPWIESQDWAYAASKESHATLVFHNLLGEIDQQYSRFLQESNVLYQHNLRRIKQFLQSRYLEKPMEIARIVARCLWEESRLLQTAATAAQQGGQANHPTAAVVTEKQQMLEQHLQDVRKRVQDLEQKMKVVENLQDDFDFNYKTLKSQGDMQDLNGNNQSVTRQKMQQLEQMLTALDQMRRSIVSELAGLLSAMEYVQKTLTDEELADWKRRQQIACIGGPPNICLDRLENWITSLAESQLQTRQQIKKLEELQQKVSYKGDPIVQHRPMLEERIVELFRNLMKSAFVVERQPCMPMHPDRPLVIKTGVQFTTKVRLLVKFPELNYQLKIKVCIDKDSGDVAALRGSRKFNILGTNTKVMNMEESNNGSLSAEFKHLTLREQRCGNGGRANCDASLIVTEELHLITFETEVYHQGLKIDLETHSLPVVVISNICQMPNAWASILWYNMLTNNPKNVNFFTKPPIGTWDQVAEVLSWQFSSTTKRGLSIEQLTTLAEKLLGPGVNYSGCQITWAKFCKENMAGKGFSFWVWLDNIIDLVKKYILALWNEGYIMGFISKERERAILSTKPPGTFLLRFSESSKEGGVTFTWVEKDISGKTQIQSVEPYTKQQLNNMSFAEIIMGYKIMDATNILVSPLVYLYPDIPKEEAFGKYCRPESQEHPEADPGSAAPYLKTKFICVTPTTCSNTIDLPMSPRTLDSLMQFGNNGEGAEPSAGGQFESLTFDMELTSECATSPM
Sequence of Bile acid receptor (Homo sapiens) (Q96RI1 whole entry, looked up): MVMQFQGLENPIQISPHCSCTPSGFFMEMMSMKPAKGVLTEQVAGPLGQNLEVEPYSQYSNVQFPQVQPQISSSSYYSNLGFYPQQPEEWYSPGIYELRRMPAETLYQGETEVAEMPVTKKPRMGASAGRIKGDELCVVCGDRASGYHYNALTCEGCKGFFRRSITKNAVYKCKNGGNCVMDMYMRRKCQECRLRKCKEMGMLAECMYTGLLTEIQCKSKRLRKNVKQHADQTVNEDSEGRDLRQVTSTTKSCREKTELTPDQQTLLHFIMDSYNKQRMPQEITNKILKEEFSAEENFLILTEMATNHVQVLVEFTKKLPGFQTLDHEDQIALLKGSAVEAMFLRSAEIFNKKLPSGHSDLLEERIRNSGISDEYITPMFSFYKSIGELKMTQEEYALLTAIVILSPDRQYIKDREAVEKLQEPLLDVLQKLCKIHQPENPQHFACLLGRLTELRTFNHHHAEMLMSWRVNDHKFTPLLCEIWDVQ

Regarding `c1ccc2cc3c(ccc4ccccc43)cc2c1`, the compound was classed as inactive in assay [1], in [2], in assay [3], in assay [4], in assay [5] and in [6]. Moreover, the compound was classed as inactive in assay [7], in assay [8], in assay [9], in assay [10], in assay [11] and in assay [12]. The compound was classed as inactive in [13], in assay [14], in assay [15], in [16] and in assay [17]. Further, the AC50 in [2] was 621 nM (active) and 25.4 µM (active) and 1.92 µM (active); in [5], 3.05 µM (active) and 2.3 µM (active); in assay [7], 120 µM (active); in assay [11], 8.53 µM (active) and 20.8 µM (active); in assay [12] it was 1.44 µM (active).
For `O=c1c(-c2ccc(O)cc2)coc2cc(O)ccc12`, the call in assay [1], in [2], in assay [18], in assay [3], in assay [4] and in assay [6] was inactive. The outcome in assay [7], in assay [8], in assay [9], in assay [10], in [11] and in assay [19] was inactive. Besides, the outcome in [12], in [13], in assay [14], in assay [15], in [16] and in [17] was inactive. The AC50 was 52.6 µM (active) and 100 µM (active) in assay [2]; 42 µM (active) and 52.3 µM (active) in assay [19]; 38.8 µM (active) in assay [14]; 47.5 µM (active) and 91.4 µM (active) in assay [15].

The record behind these values is PubChem BioAssay (EPA / NIEHS).
